# A selection: hits, their analogues and other compounds. The true share with any hit is near 0.92%.
# AMA1 RON2 block – AMA1-RON2 (P. falciparum) interaction inhibition. AlphaScreen AMA1-biotinylated RON2 peptide binding. Potency, µM (titrated, usually from 58.2 µM), inactives show top-dose activity change, negative = inhibition, hits mostly inhibitors. actives 0.2% (n = 360,000);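 note: 0% = vehicle wells and -100% = peptide control; nearly all actives have a fitted effect of over 45% in size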
#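 AMA1 (3D7) with his tag at 25 nM final met compounds first, then biotinylated RON2 peptide at 25 nM; detection used donor plus acceptor beads, 10 µg/mL apiece, read by AlphaScreen after 30 min at room temperature.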
# RE007 growth inh – less growth of the S. pombe RE007 Vpr strain; S. pombe RE007 Vpr strain, BacTiter-Glo ATP luminescence, 24 h; Potency, µM (titrated, usually from 92.2 µM), inactives show at the highest dose activity change, negative = less growth, actives largely listed as inhibitors; actives 0.21% (n = 360,000); active = well fitted falling curve with a large enough effect; inconclusive = small, poorly fitted or top-dose-only effect; inactive = no such curve, though single readings can be large or run the other way; note: % is set by controls: 0 for no effect and ±100 for the full control effect; nearly all actives have a fitted effect of over 50% in size
#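 Fission yeast RE007 carrying one integrated HIV-1 vpr copy, seeded at OD 0.01 in PMG+AL medium with 23 nL pinned compound. Grown 24 h at 30 degrees; viability read by BacTiter-Glo luminescence after 5 min.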
# TbPYK inhibitor – T. brucei pyruvate kinase inhibition; TbPYK enzyme, Kinase-Glo Plus ATP luminescence, 45 min; actives 0.12% (n = 410,000); AID 624173; Potency, µM (series often up to 76.8 µM), without a hit: at the top dose activity, negative = inhibition, most hits filed as inhibitors; Q57TT1; note: % is set by controls: 0 for no effect and ±100 for the full control effect; nearly all actives have a fitted effect of over 50% in size
#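 TbPYK + substrate in 50 mM TEA pH 7.2, 100 mM KCl, 10 mM MgCl2, 0.05% BSA, 0.01% Tween-20; cpd pinned; ADP 130 uM final; 45 min RT; Kinase-Glo Plus 10 min; luminescence endpoint.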
# LmPK inh – inhibitors of Leishmania mexicana pyruvate kinase; Q27686; purified LmPK, Kinase-Glo ATP luminescence, 1 h; Potency, µM (highest dose often 57.5 µM), inactives show top-dose activity change, negative = inhibition, hits mostly inhibitors; actives 0.37% (n = 290,000); note: % is set by controls: 0 for no effect and ±100 for the full control effect
# Target sequence (Q27686 whole entry, looked up): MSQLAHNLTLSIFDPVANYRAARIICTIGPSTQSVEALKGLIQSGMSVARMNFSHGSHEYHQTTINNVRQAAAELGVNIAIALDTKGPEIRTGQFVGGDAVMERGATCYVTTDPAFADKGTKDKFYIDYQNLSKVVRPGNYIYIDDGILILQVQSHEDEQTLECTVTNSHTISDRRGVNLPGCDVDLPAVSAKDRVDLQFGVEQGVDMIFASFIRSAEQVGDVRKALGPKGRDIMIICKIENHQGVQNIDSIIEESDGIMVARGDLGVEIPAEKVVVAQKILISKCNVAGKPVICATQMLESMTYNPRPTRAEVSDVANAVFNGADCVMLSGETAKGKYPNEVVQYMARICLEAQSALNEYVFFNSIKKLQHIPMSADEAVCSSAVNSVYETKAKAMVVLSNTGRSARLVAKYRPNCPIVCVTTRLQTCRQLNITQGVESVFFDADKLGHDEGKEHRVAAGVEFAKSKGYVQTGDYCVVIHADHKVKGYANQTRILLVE
#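 Pyruvate kinase activity monitored as ATP production (luciferase luminescence). Conditions: 0.1 nM enzyme, 0.5 mM PEP, 0.1 mM ADP, 1 h, RT; normalized against uninhibited and no-enzyme wells.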
# NS1 function inh – influenza NS1 inhibition; actives 0.4% (n = 270,000); AID 2326; Potency, µM (doses to about 46.1 µM), inactives show at the highest dose activity, positive = more growth; calls by dose curve; note: actives are rising curves; nearly all actives have a fitted effect of over 50% in size
#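 OD600 was taken as the measure of yeast growth restored by compound in an NS1-expressing S. cerevisiae strain. Cells had been washed out of glucose medium and diluted 1:100 into galactose -URA medium, pH 6.0.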
# * hit, by the source's call; ? = inconclusive; / = not tested or not shown. Unless noted, calls come from the whole dose curve; as a rule, active = well fitted curve in the direction sought with a large enough effect; inconclusive = small, poorly fitted or top-dose-only effect, or another doubt; inactive = no such curve, though single readings can be large; an effect the other way counts as inactive or inconclusive. Potency is the fitted concentration of half-maximal effect.
SMILES,AMA1 RON2 block,RE007 growth inh,TbPYK inhibitor,LmPK inh,NS1 function inh
Cc1cccc(NC(=O)c2ccc(CNS(=O)(=O)c3ccc4c(c3)C(C)(C)C(=O)N4C)cc2)c1,/,/,2%,/,/
N#CC1=C2SCN(c3ccccc3)CN2C(=O)CC1c1ccccc1Cl (stereo unspecified),-6%,-11%,?,2%,-26%
COc1cc(CNc2ccc3[nH]c(=O)[nH]c3c2)ccc1OCc1ccccc1F,-9%,-19%,-17%,2%,7%
Cc1ccccc1-c1nc(CS(=O)CC(=O)N2CCN(c3cc(Cl)ccc3C)CC2)c(C)o1 (stereo unspecified),/,/,-4%,/,/
CCCCCCC(O)C/C=C/CCCCCCCC(=O)O (stereo unspecified),/,/,-2%,/,/
CC(C)(C)c1ccc(O)c(N=Cc2cc3c(cc2[N+](=O)[O-])OCO3)c1,57%,9%,?,1.6µM*,?
O=C1CC(N2CCN(S(=O)(=O)c3ccccc3F)CC2)C(=O)N1c1ccccc1F (stereo unspecified),32µM*,13%,3%,/,/
COc1cc(O)c(C(CCN2CCN(c3ccccc3)CC2)c2ccc(N(C)C)cc2)c(OC)c1 (stereo unspecified),11µM*,-9%,2%,1%,-18%
N/C(=N\OC(=O)c1ccc(Cl)cc1)c1nonc1N,-2%,-21%,-18%,13µM*,-8%
O=C(CSC1=NS(=O)(=O)c2ccccc21)Nc1ccccc1,10%,-25%,?,22µM*,-113%
OCC1(O)OC[C@@H](O)[C@H](O)[C@@H]1O (stereo partly specified),/,/,1%,/,/
CC1CN(c2ncnc3c2oc2ccccc23)CC(C)O1 (stereo unspecified),-9%,-10%,0%,-8%,-43%
Cc1cc(C)cc(-n2ccnc2SCC(=O)Nc2ccc3c(c2)OCO3)c1,/,/,4%,/,/
N/C(=N/OC(=O)c1ccccc1F)c1nonc1N,5%,10%,?,14µM*,-8%
Cn1c(=O)c2c(-c3ccccc3)n(-c3cccc(C#N)c3)cc2n(C)c1=O,/,/,-4%,/,/
O=C(O)Cn1c(=O)oc2cc(S(=O)(=O)NC3CCCCC3)ccc21,/,/,/,/,1%
C=CC(=O)Oc1ccc(N2Cc3ccccc3C2=O)cc1,0%,7.9µM*,-28%,/,/
CCC(C)(C)c1ccc(CC(C)CN2C[C@@H](C)O[C@@H](C)C2)cc1 (stereo partly specified),/,/,3%,/,/
O=c1c2cc(F)ccc2sn1-c1ccc(F)cc1,9%,11µM*,8.9µM*,/,/
Clc1cccc(OCCN2CCN(CCOc3cccc(Cl)c3)CC2)c1,18µM*,-2%,-3%,0%,-53%
COC(=O)[C@@H]1O[C@@H](SCCN)[C@@H](O)[C@H](O)[C@H]1O,/,/,/,/,-3%
Cc1nonc1C(=O)N/N=C/c1cccc(O)c1,6%,-23%,-26%,14µM*,-12%
Cc1ccc(OCC(O)Cn2c3ccccc3c3ccccc32)cc1 (stereo unspecified),16%,?,-4%,4%,-67%
O=C(N/N=C/c1ccco1)c1[nH]ncc1Br,/,/,/,-6%,-4%
CCCSS/C(CCO)=C(/C)N(C=O)Cc1cnc(C)nc1N,/,/,3%,/,/
CCn1nc(/C=C/c2ccccc2)nc2c(=O)n(C)c(=O)nc1-2,11%,28µM*,-10%,5%,-2%
O=C(c1ccccc1)c1ccccc1N1C(=O)C=CC1=O,-16%,35µM*,5µM*,14µM*,-76%
COc1ccc(N2CCC(CNC(=S)Nc3cc(C)cc(C)c3)C2)cc1 (stereo unspecified),6.3µM*,8%,-21%,5%,4%

# High-throughput results deposited in PubChem BioAssay by National Center for Advancing Translational Sciences (NCATS).
